Screening results deposited in PubChem by Broad Institute.
LGR2 antag = inhibitors of bursicon-induced LGR2 CRE-luciferase signal, primary screen, cell-based, HEK293, CRE-luciferase reporter, bursicon stimulation. Drosophila bursicon receptor LGR2 (rickets). bursicon-stimulated, 4 h. inhibition, % at 9.99 µM. 0.35% of 380,000 active;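 active means drop in luminescence signal, shown as inhibition above about 50% in the replicate tests, limit read from the data, passing the limit was not always enough; inconclusive means probably only some replicates passing the limit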;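 further: agonist challenge used bursicon conditioned medium at about half maximal strength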
RAD54 branch = inhibitors of human RAD54 branch migration, primary screen, biochemical, fluorescence, single point. AID 602329, 2012. inhibition, % at 10.4 µM. RAD54 Holliday junction branch migration, FAM/BHQ fluorescence. 0.14% of 360,000 active;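 active means mean normalized replicate activity at least 40 and at least half of replicates scoring 40 or more; inconclusive means only one of the two criteria met; inactive means mean below 40 and under half of replicates reaching 40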;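 further: inhibitors cause a drop in the FAM fluorescence signal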
INS-1E GSIS act = GLuc luminescence reporter in INS-1E cells, primary screen for activators of glucose-dependent secretion of insulin; INS-1E GLuc reporter insulin secretion, 2-3 h; activation, % at 16.6 µM; 0.61% of 370,000 active; AID 743287, 2014;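 active means lowest replicate activation of at least 40%, so every replicate reaches that level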
RAD52 inh = RAD52 DNA annealing inhibitors, primary screen, biochemical, FRET, single point, set 2; DNA repair protein RAD52 homolog (Homo sapiens), P43351; recombinant RAD52 DNA annealing, FRET fluorescence; inhibition, % at 18.7 µM; 0.46% of 360,000 active; AID 651710, 2012;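 active means every replicate showing at least 50% inhibition; inconclusive means mean inhibition at least 50% but not in every replicate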
Target sequence (P43351 whole entry, looked up): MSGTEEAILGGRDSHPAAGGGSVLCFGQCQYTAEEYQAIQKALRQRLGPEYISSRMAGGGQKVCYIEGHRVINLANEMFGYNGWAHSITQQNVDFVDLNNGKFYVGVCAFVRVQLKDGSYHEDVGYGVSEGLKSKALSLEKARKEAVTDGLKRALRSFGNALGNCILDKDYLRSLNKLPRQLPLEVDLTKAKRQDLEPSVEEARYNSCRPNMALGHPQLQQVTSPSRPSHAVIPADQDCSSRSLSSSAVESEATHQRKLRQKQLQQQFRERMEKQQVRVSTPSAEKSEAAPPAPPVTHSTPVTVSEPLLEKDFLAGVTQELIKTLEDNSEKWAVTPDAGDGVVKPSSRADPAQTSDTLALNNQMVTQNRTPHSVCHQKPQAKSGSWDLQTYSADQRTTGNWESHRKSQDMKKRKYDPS
F508del corr = F508del CFTR correction, initial screen, CFBE line, single point | 0.36% of 350,000 active | activity (quench increase), % at 7.58 µM | CFBE cells, YFP halide quenching; stimulated with forskolin plus potentiator P3; % fluorescence drop versus neutral controls | AID 720511, 2013;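 active means mean added fluorescence quench of at least 8% versus neutral control, with both replicates also reaching 8%; inconclusive means only one of the mean or replicate conditions met; inactive means mean below 8% and not both replicates reaching 8%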;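 further: cells transiently co-express mutant CFTR-F508del with the halide-sensitive YFP; corrector assay measuring rescue of mutant channel to the surface after 24 h compound exposure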
EWS-Fli inh = EWS/Fli-driven NR0B1 reporter inhibitors, primary screen, A673 cells, NR0B1 luciferase, luminescence, MLPCN library; viability-normalised; inhibition, % at 12.6 µM; 0.67% of 350,000 active;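 active means mean inhibition of at least 50% after viability correction, with every replicate also passing that limit; inconclusive means mean reaches 50% but only one of two replicates passes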;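 further: firefly luciferase signal divided by Alamar Blue viability fluorescence both relative to DMSO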
Numbers stand for hits. Shown are actives, neighbours in structure and some others; about 1.8% of the full set was active somewhere.

Cc1cccc(C)c1OCC(=O)N=Nc1c(O)[nH]c2ccc(Br)cc12 was read as LGR2 antag inactive, RAD54 branch inactive and INS-1E GSIS act 51.
Screening C[C@H](CO)N1C[C@H](C)[C@@H](CN(C)Cc2ccc3c(c2)OCO3)Oc2ccc(NC(=O)Nc3cccc4ccccc34)cc2CC1=O returned LGR2 antag inactive, RAD54 branch inactive, INS-1E GSIS act inactive, RAD52 inh 55, F508del corr inactive and EWS-Fli inh inactive.
`Cc1cc(C)cc(C(=O)N2CCC(CCC(=O)NC3CC3)CC2)c1` gave LGR2 antag inactive, RAD54 branch inactive, INS-1E GSIS act inactive, RAD52 inh inactive, F508del corr inactive and EWS-Fli inh inactive.
O=C(Nc1cccc(O)c1)C(=O)Nc1ccccn1 was read as LGR2 antag 78, RAD54 branch inactive, INS-1E GSIS act inactive, RAD52 inh inactive, F508del corr inactive and EWS-Fli inh inactive.
O=C(CSc1nc2c([nH]c3ccccc32)c(=O)n1-c1ccccc1)NCC1CCCO1 (centres undefined) was read as LGR2 antag inactive, RAD54 branch inactive, INS-1E GSIS act inactive, RAD52 inh inactive, F508del corr inactive and EWS-Fli inh inactive.
Screening Cc1cc(C)n(-c2nc(NCCCN(C)C)c3c4c(sc3n2)COC(C)(C)C4)n1 returned LGR2 antag inactive, RAD54 branch inactive, INS-1E GSIS act inactive, RAD52 inh inactive, F508del corr inactive and EWS-Fli inh inactive.
`CO[C@H]1CN(C)C(=O)c2ccc(NC(=O)c3nc4ccccc4s3)cc2OC[C@H](C)N(Cc2ccncc2)C[C@@H]1C` gave LGR2 antag inactive, RAD54 branch inactive, INS-1E GSIS act inactive, RAD52 inh inactive, F508del corr inactive and EWS-Fli inh inactive.
Screening OC1CCCN(Cc2cccc3ccccc23)C1 (centres undefined) returned RAD54 branch inactive.
Cc1ccc(S(=O)(=O)Nc2ccc3c(c2)CC(=O)N([C@H](C)CO)C[C@@H](C)[C@@H](CN(C)CC2CCCCC2)O3)cc1 was read as RAD54 branch inactive, RAD52 inh inactive, F508del corr inactive and EWS-Fli inh inactive.
For CCCNC(=O)NS(=O)(=O)c1ccc(Cl)cc1 the results were LGR2 antag inactive, RAD54 branch inactive, RAD52 inh inactive, F508del corr inactive and EWS-Fli inh inactive.
O=C(CN1C(=O)c2ccccc2S1(=O)=O)c1ccc2c(c1)OCCCO2 was read as LGR2 antag 92.7, RAD54 branch inactive, INS-1E GSIS act inactive, RAD52 inh inactive, F508del corr inactive and EWS-Fli inh 88.7.
Screening C[C@@H]1ON(C)[C@H]2C[C@H]3c4[nH]c5cccc(Br)c5c4CCN3C(=O)[C@@H]12 returned LGR2 antag inactive, INS-1E GSIS act 125.4, RAD52 inh inactive, F508del corr inactive and EWS-Fli inh inactive.
O=C1OCC2=C1C(c1ccc(F)cc1)c1cc3c(cc1N2)OCO3 (centres undefined) was read as RAD52 inh inactive, F508del corr inactive and EWS-Fli inh 67.
`Oc1ccc(/C=C/c2ccc3ccccc3n2)cc1` gave LGR2 antag 96, RAD54 branch inactive, INS-1E GSIS act inactive, RAD52 inh inactive, F508del corr inactive and EWS-Fli inh 79.
Screening CC(C)(C)c1ccc(/C=N/NC(=S)NC2CCCCC2)cc1 returned LGR2 antag inactive, INS-1E GSIS act inactive, RAD52 inh inactive, F508del corr inactive and EWS-Fli inh inactive.
Screening O=C(N/N=C\c1cc(Br)ccc1O)c1ccc(S(=O)(=O)N2CCCCC2)cc1 returned LGR2 antag inactive, INS-1E GSIS act inactive, RAD52 inh inactive, F508del corr 16.9 and EWS-Fli inh inactive.
Screening CCc1cccc(NC(=O)COC(=O)c2cc([N+](=O)[O-])ccc2N2CCOCC2)c1 returned LGR2 antag inactive, INS-1E GSIS act inactive, RAD52 inh inactive, F508del corr 9.1 and EWS-Fli inh inactive.
`O=C(N/N=C/c1ccc([N+](=O)[O-])o1)c1ccc(O)cc1` gave LGR2 antag inactive, RAD54 branch inactive, RAD52 inh inactive, F508del corr inactive and EWS-Fli inh 64.6.
Screening CCCCNC(=O)c1nc(-c2cc3ccccc3[nH]2)oc1-c1ccccc1 returned LGR2 antag inactive, RAD52 inh inactive, F508del corr inactive and EWS-Fli inh inactive.
